Bioassay records deposited in PubChem BioAssay by National Center for Advancing Translational Sciences (NCATS).
SARS PLpro yeast: SARS-CoV PLP inhibition in yeast; S. cerevisiae expressing SARS-CoV PLpro, growth rescue; Potency, µM (series often up to 32.9 µM), most hits filed as activators; AID 485353; 0.19% of 330,000 active; calls by dose curve; also: nearly all actives have a fitted effect of over 55% in size
Sm TGR block: inhibitors of Schistosoma mansoni thioredoxin glutathione reductase | Potency, µM (top dose mostly 114 µM), hits mostly inhibitors | AID 485364 | 3% of 360,000 active | Q962Y6 | purified TGR, DTNB reduction, TNB absorbance 405 nm; also: nearly all actives have a fitted effect of over 60% in size
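First, TGR (20 nM dispensed) and NADPH were mixed with compound. Second, a 15 min room-temperature incubation followed. Third, further NADPH and then DTNB were added to start the reaction. Finally, TNB absorbance was monitored kinetically.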
Pf growth 48h: P. falciparum growth inhibition at 48 hours (one generation); P. falciparum luciferase growth in erythrocytes, 48 h; 5.9% of 310,000 active; Potency, µM (highest dose often 28.7 µM), usual class: inhibitors
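Cell-based growth assay: transgenic P. falciparum expressing firefly luciferase, cultured in red cells within RPMI 1640 containing 0.5% w/v Albumax, 24 mM bicarbonate and gentamycin. A drop in luciferase activity indicates inhibition.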
Pf growth 96h: P. falciparum growth inhibition at 96 hour, primary screen for plastid delayed-death inhibitors. P. falciparum luciferase reporter growth, 96 h. Potency, µM (doses to about 28.7 µM), most hits filed as inhibitors. 6.9% of 320,000 active. AID 504834
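96 h incubation, 37 C, 5% CO2, of luciferase-reporter P. falciparum-infected RBCs (2% hematocrit, 0.05% parasitemia final) with test compounds; endpoint luminescence.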
A number is an active result; 0 = inactive; ? = inconclusive; - = no result shown. Compounds with a hit are over-represented: about 12% of the library has one in this group of screens. Unless noted, calls follow the shape of the dose curve; as a rule, active = well fitted curve in the direction sought with a large enough effect; inconclusive = small, poorly fitted or top-dose-only effect, or another doubt; inactive = no such curve, though single readings can be large; an effect the other way counts as inactive or inconclusive.

SMILES | SARS PLpro yeast | Sm TGR block | Pf growth 48h | Pf growth 96h
Cc1ccc(-c2nsc(SCC(=O)Nc3ccc4c(c3)OCO4)n2)cc1 | 0 | 0 | 0 | 0
CC1CCCN(CC(=O)Nc2cc(S(=O)(=O)N3CCOCC3)ccc2N2CCCC2)C1 (stereo not drawn) | 0 | 0 | 0 | ?
NC(=O)C1CCN(C(=O)CCSCc2ccccc2)CC1 | ? | 0 | ? | ?
Cc1cccc(C)c1OCc1cc(=O)n2c3c(sc2n1)CCCC3 | - | 0 | - | -
Nc1cc(OC(=O)c2c(F)cccc2Cl)nn1S(=O)(=O)c1ccccc1 | 0 | 0 | 0 | 10.4µM
Cc1ccc(C)c(S(=O)(=O)N2CCN(C(=O)CSc3ccccc3F)CC2)c1 | 0 | 0 | ? | 15µM
Cc1ccc(C(=O)N(CC(=O)NC2CCCC2)Cc2cccs2)s1 | 0 | 0 | 0 | 1.47µM
C[C@@H](Oc1ccccc1)c1nnn(Cc2ccccc2)c1-c1c([C@@H](C)Oc2ccccc2)nnn1Cc1ccccc1 | 0 | 0 | ? | 6.6µM
COCCN(CCOC)Cc1c(O)ccc2c1O/C(=C\c1ccc(C)o1)C2=O | 0 | 1.8µM | - | ?
O=C(Nc1cccc(C(F)(F)F)c1)c1cc2nc(-c3ccco3)cc(C(F)(F)Cl)n2n1 | - | 0 | - | -
CC/C(=C\C1CCCCC1)C(NP(=O)(c1ccccc1)c1ccccc1)c1ccccc1 (stereo not drawn) | 0 | 0 | 9.28µM | 6.57µM
Cc1ccc(C)c(CN2C(=O)C3CCCN3c3ccc(S(=O)(=O)N4CCOCC4)cc32)c1 (stereo not drawn) | ? | 0 | 1µM | ?
C#CCNC(=O)C1=C[C@@H](C2CCCCC2)C[C@@H](OCc2ccc(CO)cc2)O1 | 0 | 22.4µM | ? | 0
Cc1c(C(=S)NC(=O)C2CC2)c(=O)n(-c2ccccc2)n1C | 0 | 0 | 0 | 15µM
Cc1ccc(-n2c(SCC(=O)NCCN3C(=O)CSC3=O)nnc2-c2ccccc2)cc1 | 0 | 0 | 0 | 15µM
O=C(Nc1ccccc1)C1Cc2ccccc2CN1C(=O)c1ccco1 (stereo not drawn) | 0 | 40µM | - | ?
Cc1nc(C)c(-c2ccc(SCC(=O)Nc3ccc(Cl)c(Cl)c3)nn2)s1 | - | 0 | - | -
CCn1cc(CN2CCC(n3nccc3NC(=O)c3cccc(F)c3)CC2)cn1 | ? | 0 | 0 | 0
C=C(CC)C(=O)c1ccc(OCC(=O)O)c(Cl)c1Cl | 0 | 35.5µM | ? | 14.7µM
Cc1cccc(NC(=O)Cn2nnc3sc4c(c3c2=O)CC(C)(C)OC4)c1 | 0 | 0 | 0 | 0
Cc1ccc2c(=O)cc(C(=O)Nc3cccc(Cl)c3C)oc2c1C | - | 0 | - | -
CCCN(CCC)c1ccc(C2N=C(N)Nc3nc4ccccc4n32)cc1 (stereo not drawn) | - | 0 | - | -
CN(CC(=O)Nc1ccc(F)cc1)C(=O)Cn1nnc(-c2ccccc2)n1 | 0 | 0 | 0 | ?
Cc1ccc(C(=O)CSc2nnc(-c3ccco3)n2C)cc1 | 0 | - | 0 | 0
COCCCNC(=O)c1c(N)n(-c2ccc3c(c2)OCO3)c2nc3ccccc3nc12 | 0 | 0 | 6.6µM | 0
SMILES | SARS PLpro yeast | Sm TGR block | Pf growth 48h | Pf growth 96h
COc1ccccc1C(=O)NC(=O)COC(=O)CCS(=O)(=O)c1ccc(C)cc1 | 0 | 0 | 0 | ?
O=C(c1ccco1)c1cn(CC(=O)N2CCCCC2)c2ccccc12 | 0 | 0 | 0 | 1.7µM
CCOC(=O)c1c(NC(=O)c2ccc(C)cc2)sc2c1CCCCC2 | - | 0 | - | -
COc1ccc(CNC(=O)Cc2csc3ccccc23)cc1OC | - | 0 | - | -
CCOC(=O)c1c(C)n(-c2ccccc2)c2ccc(OC(=O)c3cccc(C)c3)cc12 | - | 0 | - | -
Cc1cccnc1CCNCc1c(C(=O)N2C[C@@H](C)O[C@@H](C)C2)nc2ccc(Cl)cn12 | 0 | 0 | 10.4µM | 0
CC1CC(C)(C)N2C(=O)C(=C(C#N)C#N)c3cccc1c32 (stereo not drawn) | 0 | 5.62µM | 0 | 0
Nc1ccc(C(=O)N(CCO)CCO)cc1 | 0 | - | 0 | 0
CSc1nnc(N2C(=O)C(O)=C(C(=O)c3ccco3)C2c2ccc(F)cc2)s1 (stereo not drawn) | 0 | 50.1µM | 0 | 0
Cc1c(C(O)CN2CCN(Cc3ccc4c(c3)OCO4)CC2)c2ccccc2n1C (stereo not drawn) | 0 | 28.2µM | ? | ?
